MITF inh – inhibitors of human MITF; O75030; AlphaScreen MITF homodimerization, bead proximity signal; inhibition, % at 2.6 µM; 0.91% of 650,000 active; AID 1259374; in the data active = inhibition above about 50%;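 note: 0% = vehicle wells with protein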
GPR151 ag – human GPR151 activation; activation, % at 11.2 µM; PathHunter beta-arrestin GPR151 cells, luminescence; 1% of 650,000 active; Q8TDV0; AID 1508602; in the data active = activation above about 4.9%;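 note: 0% = median of compound wells and 100% = cells with positive control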
Target sequence (Q8TDV0 whole entry, looked up): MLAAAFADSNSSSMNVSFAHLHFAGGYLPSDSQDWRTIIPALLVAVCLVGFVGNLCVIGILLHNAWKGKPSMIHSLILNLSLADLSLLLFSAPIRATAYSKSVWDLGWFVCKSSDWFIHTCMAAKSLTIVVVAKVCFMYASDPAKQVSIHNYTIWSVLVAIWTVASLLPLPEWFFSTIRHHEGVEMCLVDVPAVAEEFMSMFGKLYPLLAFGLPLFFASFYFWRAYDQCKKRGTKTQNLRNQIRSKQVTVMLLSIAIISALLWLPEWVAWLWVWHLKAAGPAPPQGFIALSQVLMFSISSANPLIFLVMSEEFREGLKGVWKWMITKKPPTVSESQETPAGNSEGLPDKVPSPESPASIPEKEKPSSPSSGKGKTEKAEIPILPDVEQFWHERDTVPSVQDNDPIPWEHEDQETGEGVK
FBW7 act – human FBW7 E3 ligase activation, primary screen; normalized activity (activation), % at 26.1 µM; AlphaScreen FBW7–phospho-cyclin E peptide binding, activator screen; 0.13% of 650,000 active; AID 1259310; Q969H0; in the data active = normalized activity above about 1.9%;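 note: purified mutant Fbw7 with reduced substrate affinity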
TEAD-YAP block – TEAD-YAP interaction inhibition. HEK-TIYL cells, TEAD-Gal4/YAP UAS-luciferase luminescence. inhibition, % at 9.12 µM. 1.4% of 640,000 active. AID 1259422; in the data active = inhibition above about 32%;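 note: 0% = median of test compound wells and 100% = reference inhibitor wells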
Starred values were filed as active, the others as inactive. This is a sample that favours compounds with a hit; in the whole collection about 3.5% have one here.

SMILES	MITF inh	GPR151 ag	FBW7 act	TEAD-YAP block
COc1cc(NC(=O)c2cccc(N3CCN(c4ccccn4)CC3)n2)cc(OC)c1OC	-11	-2	0	42*
O=C1CCN(C(=O)c2ccc(-c3nc4ccccc4s3)s2)CC1	13	-11	0	99*
CCOC(=O)c1ccc(NC(=O)CC23CC4CC(CC(C4)C2)C3)cc1	10	-1	0	69*
Cc1[nH]n(-c2ccccc2)c(=O)c1/C=N/Nc1nncc(-c2ccccc2)n1	-22	1	0	42*
CC1CCc2c(sc3ncnc(SCC(=O)N4CCCCCC4)c23)C1 (configuration not stated)	0	0	0	6
COc1ccc(C(=O)N/N=C/c2ccc(O)cc2O)cc1	48	-1	0	8
COc1ccc2nc(C3C(=O)c4ccccc4C3=O)ccc2c1	14	-3	0	83*
O=c1cc(CN2CCN(c3ccccc3O)CC2)c2cc(O)c(O)cc2o1	90*	0	0	-5
CCOc1ccc(CNCc2cccs2)cc1	-3	-1	0	-21
CN1CCc2c(sc(NC(=O)c3ccccc3Oc3ccccc3)c2C(N)=O)C1	8	0	0	-8
Cc1cc(C(=O)COC(=O)c2cccc(NS(C)(=O)=O)c2)c(C)n1Cc1ccccc1	-6	0	0	57*
O=C1C2CC=C(Cl)CC2C(=O)N1CNc1ccc(Br)cc1 (configuration not stated)	3	-1	-1	-2
COc1ccc(C(=O)Nc2nc3c(s2)CN(Cc2ccccc2)CC3)cc1OC	3	2	0	1
O=C(O)CCCCCN1C(=O)/C(=C\c2ccccn2)SC1=S	5	0	1.9*	30
COC(=O)C1=C(C)Nc2nc(SC)[nH]c(=O)c2C1c1cccc(Br)c1 (configuration not stated)	-15	-1	0	8
COc1ccc(NC(=O)C(=O)N/N=C/c2ccc(O)c(OC)c2)cc1	-65	0	25*	14
Cc1ccc(C)n1-c1ccccc1C(=O)O	1	0	-2	0
COc1cc(/C=N/NC(=O)Cn2c3ccccc3c(=O)c3ccccc32)ccc1O	13	2	0	53*
Cc1cnc(Nc2cnccn2)nc1NCc1cccc(C(F)(F)F)c1	8	2	0	46*
COc1cc(NC(=O)c2cnc(N3CCN(c4ccccn4)CC3)c3ccccc23)cc(OC)c1OC	6	1	0	78*
O=C1CC2(CCN(C(=O)c3cccs3)CC2)Oc2ccccc21	7	-2	1	6
O=C(N/N=C/c1cc(Br)ccc1O)c1cccs1	31	0	0	40*
O=C(Nc1nc2ccc3ccccc3c2s1)C1CC1	7	2	0	16
O=C(N/N=C\c1ccc(O)cc1O)C(=O)N/N=C/c1ccc(O)cc1O	69*	-1	-1	13
COC(=O)c1ccc(NC(=O)c2ccc(C)cc2Cl)cc1	8	-1	0	-26
SMILES	MITF inh	GPR151 ag	FBW7 act	TEAD-YAP block
COC1(OC)N=C(N)C2(C#N)C(c3cccc(OCc4ccccc4)c3)C12C#N (configuration not stated)	35	-1	0	-3
CC(CC(=O)Nc1cc([N+](=O)[O-])ccc1F)c1ccccc1 (configuration not stated)	0	0	0	38*
Cc1c(C(=O)OCC(=O)c2ccc(Cl)cc2)cccc1[N+](=O)[O-]	13	0	0	-8
CN(Cc1ccno1)C1CCC(=O)N(Cc2ccc(F)cc2F)CC1 (configuration not stated)	23	0	0	6
CCOC(=O)N1CCN(C(c2ccccn2)c2ccc3cccnc3c2O)CC1 (configuration not stated)	91*	-2	0	7
COc1cccc(C2(O)CSC3=C(C#N)C(c4cccc(Cl)c4)CC(=O)N32)c1 (configuration not stated)	24	0	0	67*
COCCCNC(=O)/C(C#N)=C/c1cn(Cc2cccc(F)c2)c2ccccc12	13	0	0	35*
Cc1n[nH]c(=O)nc1N/N=C/c1ccccc1O	94*	-7	-1	18
Cn1cc(-c2ccc(Nc3ncc4ccc(-c5cnn(CCN6CCOCC6)c5)cc4n3)cc2)cn1	3	0	0	51*
COC(=O)c1cccc2c1N[C@@H](c1ccc(C(=O)O)cc1)[C@H]1CC=C[C@@H]21	59*	-2	0	11
Cc1ccc2c(c1)-c1c(ssc1=S)C(C)(C)N2C(=O)c1sc2ccccc2c1Cl	10	0	0	1
Cc1cc(C)nc(SCc2cc(=O)c(OC(=O)c3cccc([N+](=O)[O-])c3C)co2)n1	21	0	0	-8
CCOc1ccc(NC(=O)CSc2nc3cc(C(=O)NCc4ccco4)ccc3c(=O)n2-c2ccc(F)cc2)cc1	-2	0	0	-3

From PubChem
